# From PubChem
# An excerpt weighted towards active compounds, which were near 2.9% of everything screened.
# Wnt act: activators of Wnt/beta-catenin signaling. AID 743398. 1.2% of 300,000 active. activation, % at 9.35 µM. Wnt/beta-catenin reporter cell assay, activator, plate reader; in the data active = activation above about 30%, passing the limit was not always enough; inconclusive = no clear call, values can overlap the other calls;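 also: 0% = neutral control wells and 100% = positive control wells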
# PvdQ acylase: blocks Pseudomonas aeruginosa PvdQ acylase activity; 0.063% of 340,000 active; purified PvdQ acylase, fluorescence plate reader; inhibition, % at 10 µM; in the data active = inhibition above about 30%, passing the limit was not always enough; inconclusive = no clear call, values can overlap the other calls;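 also: 0% = vehicle neutral wells and 100% = reference inhibitor wells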
# Vif inh: blocks HIV Vif function; HEK293T cells, Vif self-association by quenched fluorescence, imaging, 24 h; inhibition, % at 7.49 µM; 0.35% of 340,000 active; in the data active = inhibition above about 50%, passing the limit was not always enough; inconclusive = no clear call, values can overlap the other calls; inactive = below about 31%
# Glyco luc inh: blocks N-linked glycosylation in D54 reporter cells. D54 ERlucT glycosylation luciferase reporter, 24 h; percent of 100 nM tunicamycin response. reporter increase, % at 12.5 µM. 0.23% of 360,000 active. AID 588692;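 active = mean luciferase reporter signal, scaled so untreated is 0 and the glycosylation-blocking control 100, at or above a set limit in every replicate; inconclusive = mean reaches the limit but not every replicate does; inactive = mean below the limit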;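 also: luciferase carries N-glycosylation sites so blocking glycosylation raises the light; 0% = median of neutral control wells and 100% = median of 100 nM tunicamycin wells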
# esBAF inh: inhibitors of esBAF chromatin remodeling in mouse ES cells; Bmi1-luciferase knock-in reporter, 24 h; 100% = twice the neutral-well signal; reporter increase, % at 12.5 µM; 2% of 350,000 active; in the data active = activation above about 40%; inconclusive = no clear call, values can overlap the other calls;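 also: 0% = median of the plate's neutral control wells and 100% = double that signal; a rise in the Bmi1 reporter signal indicates esBAF inhibition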
# MITF act: increases MITF-driven TRPM1 promoter luciferase signal | SK-MEL-5 TRPM1-promoter luciferase, 24 h; % of positive control, neutral wells = 0 | activation, % at 12.5 µM | AID 588334 | 0.75% of 300,000 active;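 active = mean activation of at least 80% with every replicate also reaching 80%; inconclusive = mean reaches 80% but some replicate falls short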;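 also: 0% = neutral control wells and 100% = parthenolide positive control wells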
# * = called active by the depositor; u = inconclusive; x = no result given.
SMILES,Wnt act,PvdQ acylase,Vif inh,Glyco luc inh,esBAF inh,MITF act
O=C(NNC(=S)Nc1ccccc1)c1cccc(Br)c1,x,-13.8,-8.6,1.3,46.9*,11.3
Cn1c(N)c(C(=O)Nc2ccccc2F)sc1=S,4.1,-3.8,-2.4,2.8,x,x
O=C(Nc1nc2ccccc2[nH]1)c1cccc(Br)c1,24.0,-8.0,-1.0,7.5,51.2*,14.8
C[C@@H]1CN([C@H](C)CO)C(=O)c2cccc(NS(=O)(=O)c3ccccc3)c2O[C@@H]1CN(C)C(=O)NC1CCCCC1,x,x,x,x,5.1,x
CO[C@@H]1CN(C)C(=O)c2ccc(NC(=O)c3nc4ccccc4s3)cc2OC[C@@H](C)N(Cc2cccnc2)C[C@@H]1C,x,x,x,x,12.2,x
c1ccc(C2=NN(c3ccccc3)CC2)cc1,50.3*,5.4,27.6,-4.1,45.5*,87.9*
CC1=C(C)/C(=N\OS(=O)(=O)c2ccccc2)C=CC1=O,x,4.5,55.5*,4.3,x,-44.0
COc1ccc(C#Cc2ccc3c(c2)[C@@H]2[C@@H](CCN2C(=O)C2CCCCC2)[C@@H](CO)N3)cc1,x,x,x,x,-1.2,x
CN1CCN(CC(=O)N2CCn3c4c(c5cc(C6CCCCC6)ccc53)CCCC42)CC1 (stereo unspecified),-2.0,-15.7,98.0*,-9.6,-26.8,-62.4
N#CC(c1ccc(F)cc1)c1ccc(C(=O)c2ccccc2)cc1 (stereo unspecified),x,48.0*,-5.7,-6.0,-0.6,-2.0
OC(c1ccccc1)c1ncc(-c2ccccc2F)[nH]1 (stereo unspecified),9.1,x,-1.6,-1.7,62.1*,x
CCCN1C[C@H](C)[C@H](OC)CN(C)C(=O)c2cc(NC(=O)C3CC3)ccc2OC[C@H]1C,x,x,x,x,0.8,x
COc1ccccc1C(=O)Nc1ccc2c(c1)C(=O)N(C)C[C@@H](OC)[C@H](C)CN(C)[C@@H](C)CO2,x,x,x,x,3.8,x
O=C(CCCSc1nc2ccccc2c(=O)[nH]1)c1ccccc1,-1.3,-4.8,51.7*,-1.0,0.1,-8.8
CCOC(=O)c1ccc(N=Cc2nc(-c3ccccc3)oc2OC(C)=O)cc1,x,-8.8,9.2,0.2,15.4,-15.2
Cc1ccnc(NC(=S)NC(=O)c2cccs2)c1,34.3*,7.5,2.5,-10.4,x,65.2
O=C(Nc1ccc([N+](=O)[O-])cc1)Nc1ccon1,-1.6,6.4,13.5,13.9,-19.1,-34.6
N#C/C(=C/c1ccc(N2CCOCC2)o1)c1ccc(Br)cc1,x,0.8,2.8,u,x,63.4
CCC(=O)N1CC[C@H]2[C@H](CO)Nc3ccc(-c4cccc(C#N)c4)cc3[C@H]21,x,x,x,x,2.0,x
O=C(Nc1nnc(CCc2ccccc2)s1)c1ccco1,11.7,-5.2,6.4,1.3,23.0,21.9
Cc1ccc2c(COC(=O)c3ccccc3Cl)cc(=O)oc2c1,12.5,5.3,-2.0,-7.0,70.9*,180.8*
O=C(Nc1cccc([N+](=O)[O-])c1)NC1CCCCCCC1,23.8,-13.4,0.7,2.0,77.6*,91.4*
COc1cc(/C=C/C(=O)Nc2nc3ccc(S(=O)(=O)NC(C)C)cc3s2)cc(OC)c1OC,x,-4.9,1.7,0.0,x,12.0
C=CCNC(=O)c1ccc2c3n(nc2c1)-c1ccccc1CO3,25.2,-8.8,-2.7,-13.8,1.4,30.1
COc1ccc(NC(=O)n2ncc3c(C)cccc32)cc1OC,3.4,-12.4,2.2,-2.9,53.0*,105.9*
SMILES,Wnt act,PvdQ acylase,Vif inh,Glyco luc inh,esBAF inh,MITF act
CC1(C)Cc2c(cnn2-c2ccc(F)cc2)C(NC(=O)C2=NNC(=O)CC2)C1 (stereo unspecified),-0.9,-8.5,-2.1,2.5,51.9*,31.0
Cc1ccc(C)c(OCC(=O)Nc2ccc3c(c2)OCO3)c1,11.4,-12.4,-5.8,-0.9,x,23.9
CCc1ccc(/C=N/NC(=O)c2c[nH]c3ccccc23)s1,u,8.3,10.8,-1.3,38.0,89.3*
CS(=O)(=O)c1ccccc1-c1csc(N2CCC(C(N)=O)CC2)n1,-2.0,x,x,x,x,x
Cn1cc(/C=N/NC(=O)c2ccccc2O)c2ccccc21,3.8,-9.0,-2.8,-0.3,u,x
CC(C)C(O)C1CCN(Cc2nc(-c3cccs3)no2)CC1 (stereo unspecified),8.0,-6.8,-9.8,0.0,58.0*,50.2
CNC(=O)c1ccc(NC(=O)c2ccc3c(=O)n4c(nc3c2)CCC4)cc1,-20.2,-15.4,4.0,0.4,-3.5,-2.6
Cc1csc(NC(=O)c2ccc(COc3ccccc3)o2)n1,27.5,-6.4,9.4,0.6,63.2*,48.1
O=C(N/N=C1\CCc2ccccc21)c1ccccc1O,x,4.8,-3.0,-13.2,x,-16.7
O=C(NCC1CCCO1)c1ccc(-c2ccccc2Cl)o1 (stereo unspecified),-4.0,1.8,-0.9,0.3,x,130.2*
CCOC(=O)C1=C(O)/C(=C/c2ccc(-c3ccccc3C(=O)O)o2)SC1=Nc1ccc(C)cc1,0.3,17.4,-8.7,0.5,-4.4,-0.9
CCc1cc(=O)[nH]c(-n2[nH]c(-c3ccccc3)cc2=O)n1,22.4,-10.8,9.6,-2.5,13.0,-0.9
COc1ccc(CNC(=O)C[C@H]2CC[C@H](NC(=O)c3cccc(F)c3)[C@@H](CO)O2)cc1,x,x,x,x,-3.0,x
O=C(COC(=O)C1CC2CCCC(C1)C2=O)Nc1nc(-c2ccc(F)c(F)c2)cs1 (stereo unspecified),19.4,-2.0,3.7,2.1,70.0*,41.4
Cc1ccc(C(=O)N/C(=C\c2sccc2C)C(=O)NCc2ccco2)cc1,x,3.8,50.9*,2.5,0.6,-5.7
CCCC#Cc1cnc2c(c1)C(=O)N([C@H](C)CO)C[C@H](C)[C@H](CN(C)C(=O)c1ccc(F)cc1)O2,x,x,x,x,-5.6,x
CC1CCN(C(=O)c2cc3ccccc3o2)CC1,x,-11.2,10.6,-2.1,57.2*,x
Cc1ccc(Cc2c(-c3cccc(Cl)c3)nc3ccc(C)cn23)cc1,0.4,x,x,-3.0,19.4,x
COc1ccc2c(c1OC)c(=O)n1c3ccc(OC(C)C(=O)NCCN4CCOCC4)cc3c3ccnc2c31 (stereo unspecified),-1.8,-6.2,-9.4,12.7,5.5,6.5
CO[C@@H]1CN(C)C(=O)c2cc(NC(=O)C3CC3)ccc2OC[C@@H](C)N(C(=O)CN2CCOCC2)C[C@H]1C,x,x,x,x,-5.6,x
Cc1cc(-c2nc3cc(F)ccc3s2)ccc1N,60.0*,-48.3,8.5,-17.4,x,8.2
